# M1 agonist = agonists of M1 muscarinic receptor. B-score at 10 µM. CHO-M1 cells, Fluo-4 calcium fluorescence, agonist mode; active compounds read high. 64,000 compounds, 3% hits;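 active = fluorescence rise, raw or as B-score row- and column-corrected plate score, outside the 99.7% band of its plate's samples, either direction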
# Cav32 inh = blocks human Cav3.2 T-type calcium channel; Cav3.2-expressing cells, Fluo-4 calcium fluorescence FDSS; active compounds read low; 100,000 compounds, 4% hits; O95180; AID 449739; B-score at 10 µM;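 active = single-dose well whose peak fluorescence ratio is a statistical outlier from its plate by either plate-standardised score or position-corrected B-score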
# M1 antagonist = blocks the rat M1 muscarinic receptor response to acetylcholine | B-score at 10 µM | P08482 | AID 628 | CHO-M1 cells, Fluo-4 calcium, ACh EC80 antagonist mode; active compounds read low | 64,000 compounds, 3.4% hits;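 active = calcium fluorescence response, raw or row-and-column corrected B-score, differing from the plate sample mean either way at a set confidence level, mostly lower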
# PTK2B oligo ant = antagonists of human Pyk2 oligomerization; Q14289; Q293 cells, Pyk2 FERM NanoBiT luminescence; active compounds read low; z-score (the deposit names both 25 µM and 10 µM); 99,000 compounds, 0.83% hits;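 active = Z-score of -3 or lower, scaled per plate to the spread of control and sample wells; inactive = z-score above -3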;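 note: negative z-score means lost luminescence so less FERM oligomerization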
# An asterisk follows results filed as active; / = no result given. Hits are enriched below; roughly 7.1% of the tested compounds scored in any of these assays.
SMILES,M1 agonist,Cav32 inh,M1 antagonist,PTK2B oligo ant
Cc1ccc(S(=O)(=O)N(CC(=O)NC2CCCC2)c2cccc(C)c2)cc1,/,/,/,0.2
CCOc1ccc(-c2nc(N)ncc2Oc2cccc(OC)c2)c(O)c1,/,0.7,/,-3.24*
CCCCCC(=O)Cc1cc(O)cc2c1C(=O)Oc1cc(O)c(C(=O)O)c(CCCCC)c1O2,/,-3.08,/,/
CC(C)C[C@H](NC(=O)c1nc[nH]c1C(=O)NCc1ccccc1)C(=O)OCc1ccccc1,/,-0.0771,/,/
COc1ccc(NC(=O)c2ccco2)cc1NC(=O)c1ccc(Br)o1,8.87*,-2.01,-0.062,-1.02
O=C(Nc1nc(-c2cccs2)cs1)c1ccc(Cl)s1,0.0158,-4.11*,-1.24,/
Cn1c(=O)c2c(nc(N3CCCCC3)n2CCSc2nc3ccccc3o2)n(C)c1=O,-0.755,/,-0.924,/
COCCn1nnnc1C(c1ccc(OC)cc1OC)N1CCN(c2ccccc2F)CC1 (centres undefined),0.784,-0.124,0.0171,-4.4*
CCc1cc(C(=O)NNC(=S)Nc2cc(C)ccc2C)cs1,/,-0.762,/,1.15
Cc1ccccc1CNC(=O)c1ccc(CSCc2ccccc2)cc1,/,-5.92*,/,-0.35
CCOc1ccc(S(=O)(=O)NCCC(=O)OC(C)C(=O)N2CCc3ccccc32)cc1 (centres undefined),2.67,-4.62*,-0.698,1.16
Cc1noc(/C=C/N(C)C)c1S(=O)(=O)N1CCc2ccccc21,1.22,-1.6,1.3*,/
COc1cc2c(C(=O)N3CCN(c4ccccc4C)CC3)c(C)oc2cc1Br,/,-1.46,/,0.11
CCn1c(COc2cccc3ccccc23)nnc1SCC(=O)OC1CCCCC1,/,-5.59*,/,3.66
O=C(NCc1ccccc1)C(=O)NCC1OCCN1S(=O)(=O)c1ccc2c(c1)OCCO2 (centres undefined),/,0.0127,/,/
CCOC(=O)C1=C(C)N(CCCC(=O)O)C(=O)NC1c1ccccc1OC(=O)c1cccs1 (centres undefined),/,0.333,/,/
CCOc1ccc(-c2nc(N)ncc2Oc2ccccc2Br)c(O)c1,/,0.0401,/,-2.16
COc1ccc(C2N=C(c3ccccc3)C(C)(C)N2O)cc1 (centres undefined),/,0.758,/,-0.65
CCCOc1cccc(C(=O)Nc2cccnc2)c1,-0.755,0.454,-0.0823,0.44
CCOC(=O)C1CCCN(c2nc3ccccc3nc2C(C#N)C(=O)OC(C)C)C1 (centres undefined),2.16,/,-0.124,/
CCOC(=O)C1CCCN(c2c(C(=O)c3ccccc3)cnc3ccc(OC)cc23)C1 (centres undefined),/,-6.78*,/,/
CCn1c(=N)c(C(=O)OC)cc2c(=O)n3ccccc3nc21,4.81*,/,0.21,/
O=C(NCc1ccc(OC(F)(F)F)cc1)C1CC(c2cccc(F)c2)=NO1 (centres undefined),/,-3.15*,/,/
CCOC(=O)c1sc2nc(CC(=O)OC)nc(NCc3ccc(F)cc3)c2c1C,/,-0.716,/,-2.3
COc1ccc(-n2nc(C(=O)NCC(=O)Nc3ccccn3)c3ccccc3c2=O)cc1Cl,/,/,/,0.39
SMILES,M1 agonist,Cav32 inh,M1 antagonist,PTK2B oligo ant
COc1ccc(CNc2nc(NCc3ccc(OC)c(OC)c3)n(C(=O)c3cccs3)n2)cc1OC,/,-0.13,/,-3.43*
Cc1cccc(N2CN(Cc3ccco3)CNC2=S)c1C,/,/,/,0.4
CCCOc1cccc(NC(=O)c2c(-c3ccccc3)noc2C)c1,-0.0677,-4.85*,-0.0449,-0.57
CCCn1ncc(OC)c(Cl)c1=O,/,0.232,/,2.3
Cc1c(C(=O)NCC2CCCO2)oc2ccc(S(=O)(=O)N3CC(C)CC(C)C3)cc12 (centres undefined),0.501,-4.02*,-1.06,/
CNC(=S)N1N=C(c2ccc(Br)cc2)CC1c1ccc(Br)cc1 (centres undefined),/,-6.65*,/,-0.11
O=C(NNC(=O)C(c1ccccc1)c1ccccc1)c1cccs1,/,0.115,/,0.92
C=CCn1c(COc2ccccc2)nnc1SCc1ccc(C#N)cc1,0.682,-0.000705,-0.686,1.02
OC(COCc1ccc2c(c1)OCO2)CN1CCN(Cc2ccccc2)CC1 (centres undefined),/,0.829,/,1.05
C=CCn1cnc2c(c1=O)c1nc3ccccc3nc1n2/N=C/c1cccc(OC)c1OC,4.78*,/,-1.42,-1.89
O=C(CSc1nc2cc(Cl)ccc2s1)N1CCCc2ccccc21,/,-1.11,/,-0.34
CC(=O)Nc1ccc(C(=O)OCC(=O)Nc2ccccc2Sc2ccccc2)cc1,/,/,/,-3.12*
CC(O)c1c(OCc2ccccc2)ncnc1OCc1ccccc1 (centres undefined),1.81,-5.11*,-0.522,0.74
CC(=O)N=c1c(C#N)cc2c(=O)n3cccc(C)c3nc2n1CC(C)C,13.1*,/,0.0169,/
CCCCOC(=O)Nc1cc(OC)c(Cl)cc1OC,0.136,-2.46*,-0.0464,-0.29
CCCCNC(=O)C(C#N)c1nc2ccccc2nc1N1CCN(Cc2ccc3c(c2)OCO3)CC1 (centres undefined),7.56,/,0.283,/
c1ccc(CSc2nnc(-c3sccc3-n3cccc3)o2)cc1,/,-0.921,/,-2.49
COc1cc(C(=O)Nc2ccc(S(=O)(=O)Nc3cc(C)on3)cc2)cc(OC)c1OC,-0.00989,-0.0332,0.201,0.17
CCOC(=O)Cc1c(C)nc2c(-c3cccc(Br)c3)c[nH]n2c1=O,-1.7,-5.84*,0.0559,0.84
COc1ccc(CNc2nc3c(c(=O)n(Cc4ccc(Cl)cc4)c(=O)n3C)n2C)cc1,1.73,-7.45*,-0.24,-2.54
CCCn1c(N2CCN(CC(=O)c3c(C)n(C)c4ccccc34)CC2)nc2c1c(=O)[nH]c(=O)n2C,0.0189,3.09*,-0.477,1.06
COc1cccc(-n2nc(C(=O)N3CC(C)CC(C)C3)c3ccccc3c2=O)c1 (centres undefined),/,-1.8,/,-0.49
CCN(CC)CCOC(=O)C1(c2ccccc2)CCCC1,/,0.359,/,-0.61
COc1ccc(CNS(=O)(=O)c2ccccc2Br)cc1,/,-1.07,/,/
CC(C)(C)C(=O)/C=C(N)/C=C/c1ccccc1,0.441,-2.3,-0.12,0.53
SMILES,M1 agonist,Cav32 inh,M1 antagonist,PTK2B oligo ant
C[C@@H](C(=O)Nc1ccc2ccccc2c1)[C@@H]1C[C@@]1(C)[C@@H](NC(=O)c1ccccc1)c1ccccc1,/,-3.92*,/,/
COc1cccc(N2[C@@H](CC(=O)O)c3cc(C(F)(F)F)ccc3S2(=O)=O)c1,/,-0.928,/,/
CC1(C)CC(=O)C=C(c2cccnc2)C1,/,0.958,/,/
O=C(CSCc1ccccc1)Nc1cccc(C(=O)Nc2ccccc2C(=O)O)c1,/,-4.01,/,-1.63
C=C1CC2C(=O)N(Cc3ccccc3)C(C(=O)OCC)(C(=O)OCC)C1N2C(=O)OC(C)(C)C (centres undefined),/,-1.35,/,/
COc1ccc(CNc2nc(NCc3ccc(OC)cc3)n(C(C)=O)n2)cc1,/,0.016,/,-0.56
CCOc1ccc(S(=O)(=O)N2CCN(C(=O)c3cc4c(s3)CCCC4)CC2)cc1,/,/,/,-0.82
O=C(NCc1ccc2c(c1)OCO2)C12CN(Cc3ccccc3)CC1C(c1cccc([N+](=O)[O-])c1)=NO2 (centres undefined),/,-2.79,/,/
CCN1CCN(c2c(C(=O)c3ccc(OC)cc3)cnc3ccccc23)CC1,/,-0.282,/,/

# From PubChem BioAssay
